The source made the active and inactive calls. How the source made its calls: active means hit-call score of the fitted dose curve at least 0.9, where 1 is the maximum; inactive means score below 0.9.

The record followed here is PubChem BioAssay (EPA / NIEHS).

What all share (details): mRNA level, 48 h; actives raise or lower the signal
Read-out in assay [1]: ATP-citrate lyase (ACLY), ACLY (gene 47)
Kind of assay: LTEA_HepaRG_ACLY: Life Technologies and Expression Analysis (LTEA) Assay for ATP-citrate lyase (ACLY) using HepaRG (AID 2283466). A digest of the protocol: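 HepaRG, 48 h exposure, 8-pt half-log dilutions (top 100 uM), 0.5% DMSO. Readout: ACLY mRNA, TaqMan qRT-PCR, housekeeping-normalized (ACTB/GAPDH/POLR2A). Bidirectional curve fit vs DMSO.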

Read-out in assay [2]: Peroxisomal acyl-coenzyme A oxidase 1 (ACOX1) gene, ACOX1 (gene 51)
Kind of assay: LTEA_HepaRG_ACOX1: Life Technologies and Expression Analysis (LTEA) Assay for Peroxisomal acyl-coenzyme A oxidase 1 (ACOX1) gene using HepaRG (AID 2283467). A digest of the protocol: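 Measured by qRT-PCR against three housekeeping genes: ACOX1 transcript change in human HepaRG cells after 48 h dosing. Concentrations ran up to 100 uM in half-log steps. Curves were fitted bidirectionally relative to 0.5% DMSO.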

Read-out in assay [3]: Alkaline Phosphatase, Placental (ALPP) gene, ALPP (gene 250)
In words: LTEA_HepaRG_ALPP: Life Technologies and Expression Analysis (LTEA) Assay for Alkaline Phosphatase, Placental (ALPP) gene using HepaRG (AID 2283468).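 On AC50: differentiated human HepaRG liver cells in serum-free induction medium.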 A digest of the protocol:
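Using human liver HepaRG cells, chemicals are tested in duplicate over 48 h at half-log concentrations topping at 100 uM; phenobarbital 1 mM serves as induction control. ALPP mRNA change by qRT-PCR, bidirectional fit against vehicle.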

Read-out in assay [4]: Bcl-2 (BAD) gene, BAD (gene 572)
In words: LTEA_HepaRG_BAD: Life Technologies and Expression Analysis (LTEA) Assay for Bcl-2 (BAD) gene using HepaRG (AID 2283469). A digest of the protocol: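 BAD transcript change, measured by qRT-PCR against three housekeeping genes and fitted in both directions relative to 0.5% DMSO, after 48 h chemical treatment of human HepaRG liver cells at concentrations up to 100 uM.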

Read-out in assay [5]: Bcl-2 (BAX) gene, BAX (gene 581)
In words: LTEA_HepaRG_BAX: Life Technologies and Expression Analysis (LTEA) Assay for Bcl-2 (BAX) gene using HepaRG (AID 2283470). A digest of the protocol:
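HepaRG (human liver), 48 h exposure, duplicate wells. 8-pt curve, half-log from 100 uM, 0.5% DMSO. BAX transcript by TaqMan qRT-PCR; ACTB/GAPDH/POLR2A normalization; gain or loss vs DMSO baseline.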

Read-out in assay [6]: adenosine kinase (ADK) gene, ADK (gene 132)
Kind of assay: LTEA_HepaRG_ADK: Life Technologies and Expression Analysis (LTEA) Assay for adenosine kinase (ADK) gene using HepaRG (AID 2283471). A digest of the protocol:
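Differentiated HepaRG cells dosed 48 h in serum-free induction medium, 0.5% DMSO vehicle, eight half-log concentrations from 100 uM, in duplicate. ADK mRNA by TaqMan qRT-PCR normalised to ACTB, GAPDH, POLR2A; bidirectional fit versus DMSO.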

Read-out in assay [7]: Alpha-fetoprotein (AFP) gene, AFP (gene 174)
In words: LTEA_HepaRG_AFP: Life Technologies and Expression Analysis (LTEA) Assay for Alpha-fetoprotein (AFP) gene using HepaRG (AID 2283472). A digest of the protocol: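 HepaRG, single lot; 48 h post-plating -> serum-free induction medium; cpd 8-pt, 100 uM top, half-log, 0.5% DMSO, duplicate, 48 h. RNA -> qRT-PCR AFP, norm ACTB/GAPDH/POLR2A. Bidirectional fit vs DMSO.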

Read-out in the next assay: BCL2L11 (gene 10018)
In words: LTEA_HepaRG_BCL2L11: Life Technologies and Expression Analysis (LTEA) Assay for Bcl-2 (BCL2L11) gene using HepaRG (AID 2283473). A digest of the protocol:
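Human hepatic HepaRG cultures are treated 48 h with test chemicals (maximum 100 uM, 0.5% DMSO vehicle). Expression of BCL2L11 is measured by qRT-PCR against ACTB, GAPDH and POLR2A, with activity in either direction scored relative to vehicle.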

Read-out in assay [8]: Apolipoprotein A-V (APOA5) gene, APOA5 (gene 116519)
Kind of assay: LTEA_HepaRG_APOA5: Life Technologies and Expression Analysis (LTEA) Assay for Apolipoprotein A-V (APOA5) gene using HepaRG (AID 2283474). Put shortly:
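Concentration-response of APOA5 expression in HepaRG: eight half-log doses to 100 uM, 48 h, qRT-PCR normalized to ACTB/GAPDH/POLR2A, bidirectional fitting with 0.5% DMSO as baseline.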

Read-out in assay [9]: Apoptosis regulator Bcl-2 (Homo sapiens) (UniProt P10415)
In words: LTEA_HepaRG_BCL2: Life Technologies and Expression Analysis (LTEA) Assay for Bcl-2 gene using HepaRG (AID 2283475). Put shortly: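 HepaRG, plated 48 h then switched to serum-free induction medium; dosed 48 h, 8 conc. (max 100 uM, half-log steps), duplicate, 0.5% DMSO. Lysis in RLT, RNA isolated, TaqMan qRT-PCR for BCL2; ACTB/GAPDH/POLR2A normalisation; bidirectional fit vs DMSO.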

Read-out in assay [10]: Bcl-2 (BID) gene, BID (gene 637)
In words: LTEA_HepaRG_BID: Life Technologies and Expression Analysis (LTEA) Assay for Bcl-2 (BID) gene using HepaRG (AID 2283476). Put shortly: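 Transcript levels of BID, measured by qRT-PCR and normalized to three housekeeping genes, were fitted bidirectionally against DMSO controls. Cells were HepaRG, dosed 48 h at up to 100 uM.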

Read-out in another assay: Caspase-3 (Homo sapiens) (UniProt P42574)
Kind of assay: LTEA_HepaRG_CASP3: Life Technologies and Expression Analysis (LTEA) Assay for cysteine-aspartic acid protease (CASP3) using HepaRG (AID 2283477). Put shortly:
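Transcript-level assay: CASP3 mRNA in human HepaRG after 48 h treatment, eight half-log concentrations from 100 uM in 0.5% DMSO, quantified by qRT-PCR.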

Read-out in assay [11]: Cytochrome P450 (CYP24A1), CYP24A1 (gene 1591)
In words: LTEA_HepaRG_CYP24A1: Life Technologies and Expression Analysis (LTEA) Assay for Cytochrome P450 (CYP24A1) using HepaRG (AID 2283478). Put shortly:
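Gene expression of CYP24A1 by TaqMan qRT-PCR in HepaRG after 48 h treatment, highest concentration 100 uM; activity fitted in both directions relative to DMSO vehicle.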

Read-out in assay [12]: Cytochrome P450 (CYP1A2), CYP1A2 (gene 1544)
Kind of assay: LTEA_HepaRG_CYP1A2: Life Technologies and Expression Analysis (LTEA) Assay for Cytochrome P450 (CYP1A2) using HepaRG (AID 2283479). Put shortly: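 In duplicate wells, HepaRG cultures maintained in 0.5% DMSO were treated 48 h across an 8-point, half-log series topping at 100 uM; phenobarbital (1 mM) served as induction control. Expression was read by qRT-PCR.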

Read-out in assay [13]: cysteine-aspartic acid protease (CASP8), CASP8 (gene 841)
In words: LTEA_HepaRG_CASP8: Life Technologies and Expression Analysis (LTEA) Assay for cysteine-aspartic acid protease (CASP8) using HepaRG (AID 2283480). Put shortly:
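HepaRG, 48 h exposure, duplicate wells; 8 conc, half-log from 100 uM, 0.5% DMSO. Serum-free induction medium. CASP8 mRNA by TaqMan qRT-PCR, norm. ACTB/GAPDH/POLR2A; gain/loss fitted vs DMSO.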

Read-out in assay [14]: Cytochrome P450 2C19 (Homo sapiens) (UniProt P33261)
In words: LTEA_HepaRG_CYP2C19: Life Technologies and Expression Analysis (LTEA) Assay for CYP2C19 using HepaRG (AID 2283482). Put shortly:
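Endpoint: CYP2C19 mRNA change, bidirectional fit vs 0.5% DMSO. Cells: HepaRG, 48 h exposure, eight-point series topping at 100 uM. Quantitation: qRT-PCR normalized to ACTB, GAPDH, POLR2A.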

Read-out in the next assay: CYP2C8 (gene 1558)
Kind of assay: LTEA_HepaRG_CYP2C8: Life Technologies and Expression Analysis (LTEA) Assay for CYP2C8 using HepaRG (AID 2283483). Put shortly: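 CYP2C8 mRNA induction or loss, by qRT-PCR normalized to ACTB/GAPDH/POLR2A, is read in HepaRG cells after 48 h treatment. Concentrations run from 100 uM down in half-log dilutions, with 0.5% DMSO as vehicle and baseline.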

Read-out in another assay: CYP2C9 (gene 1559)
Kind of assay: LTEA_HepaRG_CYP2C9: Life Technologies and Expression Analysis (LTEA) Assay for CYP2C9 using HepaRG (AID 2283484). A digest of the protocol: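 Cells plated 48 h, switched to serum-free induction medium, then treated in duplicate for 48 h at eight concentrations (max 100 uM, 0.5% DMSO). RNA then analysed by qRT-PCR for CYP2C9; curves fitted in both directions relative to DMSO.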

Read-out in the next assay: CYP2E1 (gene 1571)
Kind of assay: LTEA_HepaRG_CYP2E1: Life Technologies and Expression Analysis (LTEA) Assay for CYP2E1 using HepaRG (AID 2283485). A digest of the protocol:
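Human liver line HepaRG, plated 48 h, then serum-free induction medium + chemical x 48 h; 8-pt CRC from 100 uM, half-log, 0.5% DMSO, n=2. Readout: CYP2E1 mRNA qRT-PCR vs ACTB/GAPDH/POLR2A; bidirectional fit vs DMSO.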

Read-out in assay [15]: Cytochrome P450 (CYP2B6), CYP2B6 (gene 1555)
Kind of assay: LTEA_HepaRG_CYP2B6: Life Technologies and Expression Analysis (LTEA) Assay for Cytochrome P450 (CYP2B6) using HepaRG (AID 2283481). Put shortly: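 Human HepaRG, 48 h dosing, 0.5% DMSO vehicle, top dose 100 uM. CYP2B6 transcript by qRT-PCR, housekeeping-normalized, bidirectional curve fit.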

Sequence of Cytochrome P450 2C19 (Homo sapiens) (P33261 whole entry, looked up): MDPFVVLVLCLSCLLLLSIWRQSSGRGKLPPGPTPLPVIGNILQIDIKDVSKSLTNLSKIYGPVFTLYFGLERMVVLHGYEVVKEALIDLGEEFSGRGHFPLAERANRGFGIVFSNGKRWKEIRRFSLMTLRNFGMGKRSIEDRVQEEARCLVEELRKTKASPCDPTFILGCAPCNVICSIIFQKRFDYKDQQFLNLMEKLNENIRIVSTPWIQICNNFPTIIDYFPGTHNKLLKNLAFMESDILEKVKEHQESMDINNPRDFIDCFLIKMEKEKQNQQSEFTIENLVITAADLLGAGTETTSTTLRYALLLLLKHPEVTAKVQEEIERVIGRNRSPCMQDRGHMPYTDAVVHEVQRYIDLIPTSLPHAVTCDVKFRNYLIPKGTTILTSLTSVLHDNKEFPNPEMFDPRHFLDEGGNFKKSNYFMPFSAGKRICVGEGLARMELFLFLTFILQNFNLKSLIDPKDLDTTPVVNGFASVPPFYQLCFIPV
Sequence of Apoptosis regulator Bcl-2 (Homo sapiens) (P10415 whole entry, looked up): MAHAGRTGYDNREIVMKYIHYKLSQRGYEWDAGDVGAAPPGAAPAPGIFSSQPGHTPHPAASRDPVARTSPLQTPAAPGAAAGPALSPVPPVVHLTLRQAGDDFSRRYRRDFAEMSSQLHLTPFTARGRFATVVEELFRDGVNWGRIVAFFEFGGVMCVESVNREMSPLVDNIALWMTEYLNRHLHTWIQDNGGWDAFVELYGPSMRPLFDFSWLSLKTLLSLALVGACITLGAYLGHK
Sequence of Caspase-3 (Homo sapiens) (P42574 whole entry, looked up): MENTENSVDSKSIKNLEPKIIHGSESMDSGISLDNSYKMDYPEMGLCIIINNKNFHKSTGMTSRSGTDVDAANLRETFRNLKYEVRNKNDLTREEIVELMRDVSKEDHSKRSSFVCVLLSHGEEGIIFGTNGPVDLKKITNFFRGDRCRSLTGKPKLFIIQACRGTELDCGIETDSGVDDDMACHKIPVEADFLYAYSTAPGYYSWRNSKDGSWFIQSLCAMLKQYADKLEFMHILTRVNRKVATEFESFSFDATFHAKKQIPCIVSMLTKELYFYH

As a reminder, the AC50 is the concentration giving half of the maximal activity seen. On to `OCCNCCO`, for which the molecule was called inactive (in assay [1]; in [2]; in [4]; in [5]; in assay [6]; in the assay with BCL2L11 (gene 10018)). The molecule was classed as inactive (in assay [8]; in assay [9]; in assay [10]; with Caspase-3 (Homo sapiens); in assay [11]; in assay [12]). Besides, the outcome (in [13]; in the assay with CYP2C8 (gene 1558)) was inactive. Moreover, the AC50 (in [3]; in [7]; in assay [14]; with CYP2C9 (gene 1559)) was 50 µM (active) throughout.

Regarding `c1ccc2c(c1)-c1cccc3c1c-2cc1ccccc13`, the AC50 in assay [1] is 3.88 µM (active); in assay [2], 15.9 µM (active); in assay [7], 17.2 µM (active); with BCL2L11 (gene 10018), 12.5 µM (active); in assay [8], 13.4 µM (active); in assay [9], 6 µM (active). The AC50 in the assay with Caspase-3 (Homo sapiens) was 13.5 µM (active); in [12], 1.13 µM (active); in assay [14], 17.2 µM (active); with CYP2C8 (gene 1558) it was 17.3 µM (active); in the assay with CYP2C9 (gene 1559), 18.1 µM (active); with CYP2E1 (gene 1571) it was 14.7 µM (active). In addition, the call in assay [3], in assay [4], in assay [5], in assay [10] and in assay [11] was inactive.

Consider `Cc1nccn1-c1ccc(Sc2cccc(C3(C(N)=O)CCOCC3)c2)cc1`, for which the result in [1], in assay [4], in assay [5], in assay [10] and in [11] was inactive. Moreover, the AC50 in [3] was 5.09 µM (active); in assay [6] it was 13.1 µM (active); in [7], 13.4 µM (active); in the assay with BCL2L11 (gene 10018), 3.37 µM (active); in assay [8] it was 11.3 µM (active); in assay [9], 7.26 µM (active). Moreover, the AC50 in the assay with Caspase-3 (Homo sapiens) is 2.48 µM (active); in assay [12] it was 18.6 µM (active); in assay [13] it was 28.1 µM (active); in assay [15], 9.76 µM (active); in assay [14] it was 10.7 µM (active); with CYP2C8 (gene 1558), 12.6 µM (active). The AC50 with CYP2C9 (gene 1559) is 12.2 µM (active).

Regarding `OCc1ccccc1`, the result in [1], in assay [2], in assay [3], in assay [4], in assay [5] and in [6] was inactive. Further, the molecule was classed as inactive (in [7]; in the assay with BCL2L11 (gene 10018); in assay [8]; in assay [9]; in assay [10]; with Caspase-3 (Homo sapiens)). Besides, the molecule was classed as inactive (in assay [11]; in assay [12]; in [13]; in [14]; in the assay with CYP2C8 (gene 1558); in the assay with CYP2C9 (gene 1559)).
